# High-throughput results from PubChem BioAssay.
# CSC inhib: cancer stem cell inhibition; inhibition, % at 7.5 µM; 1.1% of 300,000 active; AID 2717; cancer stem cell-like cells viability, luminescence; in the data active means inhibition above about 75%; tested in HMLE shEcad cells
# PAX8 reporter: lowers PAX8-driven luciferase in RMG-I cells | RMG-I TPO-luciferase reporter, SteadyGlo, 24 h | inhibition, % at 12.6 µM | 1.2% of 360,000 active;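 active means mean replicate inhibition at least 60% with every replicate also reaching 60%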;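 further: luciferase light reporting Pax8 driven TPO promoter activity; plate controls were median of neutral control wells for no effect and mitoxantrone controls for full effect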
# Shn3 3UTR inh: Schnurri-3 reporter inhibition in Clone20 osteoblasts; Clone20 osteoblast Shn3 3'UTR firefly luciferase, 24 h; inhibition, % at 12.5 µM; 0.52% of 360,000 active; AID 588674;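 active means mean inhibition of at least 75% with every replicate also reaching 75%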;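 further: 0% = median of neutral control wells and 100% = pilot-screen positive control compound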
# Gli-Sufu antag: blocks Gli-Sufu signaling in a luciferase reporter; Sufu-KO-LIGHT fibroblasts, Gli luciferase reporter luminescence; inhibition, % at 5 µM; 0.74% of 340,000 active;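 active means inhibition above about 55%, limit read from the data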;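 further: 0% = DMSO-treated cells and 100% = wells with medium but no cells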
# Mdm2 MdmX PPI: inhibitors of human Mdm2/MdmX interaction | O15151+Q00987 | SaOS-2 split-luciferase Mdm2/MdmX complementation, luminescence | inhibition, % at 8 µM | 3% of 330,000 active;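 active means inhibition of at least 50% at 8 µM in the primary screen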
# Target sequence (O15151 whole entry, looked up): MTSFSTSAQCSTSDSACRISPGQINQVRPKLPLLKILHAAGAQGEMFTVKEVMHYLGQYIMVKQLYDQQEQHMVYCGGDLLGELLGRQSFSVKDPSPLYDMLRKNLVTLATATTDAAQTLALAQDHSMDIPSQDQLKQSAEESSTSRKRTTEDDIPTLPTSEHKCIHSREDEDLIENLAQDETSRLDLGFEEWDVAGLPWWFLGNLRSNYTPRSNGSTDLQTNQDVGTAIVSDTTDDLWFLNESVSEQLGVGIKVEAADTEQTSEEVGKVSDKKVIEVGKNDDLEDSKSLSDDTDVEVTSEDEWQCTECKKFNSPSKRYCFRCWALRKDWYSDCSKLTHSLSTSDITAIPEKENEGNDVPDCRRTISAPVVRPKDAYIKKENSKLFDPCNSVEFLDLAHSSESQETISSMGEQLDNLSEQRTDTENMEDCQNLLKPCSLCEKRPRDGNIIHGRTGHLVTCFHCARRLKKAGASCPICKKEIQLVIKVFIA
# Target sequence (Q00987 whole entry, looked up): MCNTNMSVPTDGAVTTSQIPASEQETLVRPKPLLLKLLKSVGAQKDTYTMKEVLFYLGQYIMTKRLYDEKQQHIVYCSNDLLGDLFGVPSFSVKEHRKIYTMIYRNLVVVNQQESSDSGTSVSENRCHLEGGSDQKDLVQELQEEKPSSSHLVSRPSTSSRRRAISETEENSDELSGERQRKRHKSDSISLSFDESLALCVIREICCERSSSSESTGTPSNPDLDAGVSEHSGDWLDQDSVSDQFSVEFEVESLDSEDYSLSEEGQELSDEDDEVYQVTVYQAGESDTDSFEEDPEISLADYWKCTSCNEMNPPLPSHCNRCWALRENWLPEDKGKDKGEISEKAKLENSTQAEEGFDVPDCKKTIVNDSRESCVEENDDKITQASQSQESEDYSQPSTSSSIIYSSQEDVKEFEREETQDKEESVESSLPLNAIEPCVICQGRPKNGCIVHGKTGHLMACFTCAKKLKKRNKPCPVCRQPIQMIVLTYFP
# Beta apoptosis: beta cell apoptosis inhibition | INS-1E cytokine-induced death, ATP luminescence, 48 h; percent of positive-control rescue, neutral wells zero | protection from apoptosis, % (concentration not given with the values) | 0.8% of 300,000 active;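 active means Every replicate reaches about 75%, or at least half do and their mean reaches it too, limit read from the data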;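 further: 0% = cytokine-treated negative control wells and 100% = positive control rescue; higher means more ATP so stronger rescue from cytokine killing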
# Gli-Sufu confirm: Gli-SUFU antagonism confirmation, single concentration | shares compounds with Gli-Sufu antag | Sufu-KO-LIGHT cells, Gli luciferase reporter, luminescence | inhibition, % at 5 µM | 40% of 2,500 active;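 active means mean inhibition at 5 µM reaching about 45%, limit read from the data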;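 further: plate controls were DMSO-treated cells for no effect and wells lacking cells for full effect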
# Gli cytotox: counter-screen for Gli-SUFU antagonists: cytotoxicity. shares compounds with Gli-Sufu antag. Sufu-KO-LIGHT cells cytotoxicity, ATP luminescence. cytotoxicity, % at 5 µM. 32% of 2,500 active;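 active means mean cytotoxicity at 5 µM above about 25%, limit read from the data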;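 further: cells exposed to compound overnight for roughly 16 to 18 hours; plate controls were DMSO wells with cells for no effect and medium without cells for full effect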
# Wnt3a counter: Wnt3a reporter inhibition counter-screen; Wnt-LIGHT cells, Wnt3a-driven luciferase reporter, luminescence; shares compounds with Gli-Sufu antag; inhibition, % at 6.25 µM; 20% of 2,500 active;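 active means mean inhibition above about 25%, limit read from the data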
# The depositor's hits bear a star; ? = inconclusive; . = no result shown. Most compounds without a hit are left out; they make up all but 4% or so of the library.
SMILES,CSC inhib,PAX8 reporter,Shn3 3UTR inh,Gli-Sufu antag,Mdm2 MdmX PPI,Beta apoptosis,Gli-Sufu confirm,Gli cytotox,Wnt3a counter
C[C@H](CO)N1C[C@H](C)[C@H](CN(C)Cc2ccc3c(c2)OCO3)OCc2ccccc2-c2ccccc2C1=O,.,31,.,.,.,.,.,.,.
COc1ccc(N2CCN(c3ncnc4c3[nH]c3ccccc34)CC2)cc1,9,.,81,71*,16,102*,80*,24,21
O=C(Cc1ccc(S(=O)(=O)N2CCOCC2)s1)NCC(=O)Nc1ccccc1Br,6,5,14,-10,8,0,.,.,.
CCCCc1cc(=O)oc2cc(C)cc(OCC(=O)N[C@@H](CSCc3ccccc3)C(=O)O)c12,-12,.,-20,7,-17,.,.,.,.
CCNC(=O)[C@H]1[C@H](CO)[C@H]2Cn3c(ccc(-c4ccncc4)c3=O)[C@@H]1N2Cc1ccccc1,.,4,.,.,.,.,.,.,.
C[C@H](CO)N1C[C@H](C)[C@H](CN(C)S(=O)(=O)c2ccc(Oc3ccccc3)nc2)OCc2cn(nn2)CCCC1=O,.,6,.,.,.,.,.,.,.
CCOC(=O)C1=NN(C(=O)Nc2cccc(C(F)(F)F)c2)C2C(=O)N(c3cccc(C(F)(F)F)c3)C(=O)C12 (stereo not drawn),-4,.,2,70*,4,2,25,-9,7
CCNC(=O)Nc1ccc2c(c1)C(=O)N(C)[C@H]1CC[C@@H](CC(=O)NCC3CC3)O[C@H]1CO2,.,-4,.,.,.,.,.,.,.
O=C1c2ccccc2C(=O)c2c1ccc(O)c2O,.,-4,-1,3,.,.,.,.,.
CCOC(=O)N1CCN(C(=O)c2ccc3c(c2)sc2nc(-c4ccc(OC)cc4)cn23)CC1,-11,.,10,-3,5,11,.,.,.
CC(C)(C)OC(=O)NCCCCCc1cn(CC(=O)NCCCCCCCCCCC(=O)N2CCN(C(=O)OC(C)(C)C)CC2)nn1,-1,-3,81,56*,0,61,62*,26*,-38
O=C(O)c1ccc(N2C(=O)C3C4c5ccccc5C(Br)(c5ccccc54)C3C2=O)cc1 (stereo not drawn),-15,2,-7,66*,14,-11,17,10,6
COC(=O)NCC(c1ccco1)N1CCN(c2ccc(F)cc2)CC1 (stereo not drawn),-5,26,-3,52,-1,-7,14,9,-25
O=C1CC[C@@]23CCCN2C(=O)CCCC3C1 (stereo partly drawn),.,-13,-3,55*,-8,.,18,13,9
COc1cc(/C=C2/NC(=O)N(Cc3ccccc3F)C2=O)ccc1O,10,9,27,71*,3,-4,54*,22,37*
CCNC(=O)C[C@@H]1CC[C@@H]2[C@H](COC[C@@H](O)CN2C(=O)Nc2ccc(C(F)(F)F)cc2)O1,.,21,.,.,.,.,.,.,.
S=C(NCc1ccc(Cl)cc1)Nc1ccncc1,-2,25,84,63*,8,60,49*,14,36*
Cc1cc(NC(=O)COC(=O)c2ccccc2O)no1,-8,-5,-10,1,-8,-5,.,.,.
O=C(NC1CCN(Cc2ccccc2)CC1)C1CCN(S(=O)(=O)c2cccc3nsnc23)CC1,1,.,30,59*,28,1,19,29*,-5
O=C(C[C@H]1CC[C@@H]2[C@H](COC[C@H](O)CN2C(=O)Nc2ccccc2)O1)NC1Cc2ccccc2C1,.,8,.,.,.,.,.,.,.
Brc1ccc(-c2c[n+]3c(n2-c2ccccc2)SCC3)cc1,2,2,29,63*,4,49,60*,25*,-4
CNC(=O)c1[nH]cnc1C(=O)Nc1ccc(Cl)cc1,4,-18,-22,-16,33,-3,.,.,.
O=[N+]([O-])c1ccc(N2CCN(Cc3ccccc3)CC2)s1,-12,10,25,52,-8,7,24,6,-8
O=C(N/N=C/c1cccc([N+](=O)[O-])c1)c1cccc2cc[nH]c12,2,16,6,3,20,1,.,.,.
S=c1[nH]nc(CSCc2ccccc2Cl)n1C1CCCCC1,.,-1,3,52,.,.,30,20,0
SMILES,CSC inhib,PAX8 reporter,Shn3 3UTR inh,Gli-Sufu antag,Mdm2 MdmX PPI,Beta apoptosis,Gli-Sufu confirm,Gli cytotox,Wnt3a counter
O=C([O-])c1cc(-c2ccccc2)cc(-c2ccccc2)[n+]1CCc1ccc(Cl)cc1,.,26,54,78*,.,.,67*,36*,-23
CC(NCc1ccc(OCC(N)=O)cc1)C12CC3CC(CC(C3)C1)C2 (stereo not drawn),-18,17,-3,51,17,.,34,12,-20
Cc1csc(NC(=O)c2cc3c(s2)CCC3)n1,30,.,0,62*,-115,8,-62,12,-1
CNC(=O)C[C@@H]1CC[C@@H]2[C@H](COc3ccc(NC(=O)Nc4cccc(F)c4)cc3C(=O)N2C)O1,.,0,.,.,.,.,.,.,.
CN(C)C(=O)C[C@@H]1CC[C@@H](NC(=O)NC2CCCCC2)[C@H](CO)O1,.,-8,.,.,.,.,.,.,.
CNC(=O)C[C@@H]1CC[C@H]2[C@H](COc3ccc(NS(=O)(=O)c4ccccc4C)cc3C(=O)N2C)O1,.,4,.,.,.,.,.,.,.
Cc1cc(C)nc(NN2C(=O)/C(=C/c3ccc(O)cc3)SC2=S)n1,0,.,-4,56*,9,1,32,6,21
C[C@H](CO)N1C[C@H](C)[C@H](CN(C)S(=O)(=O)c2cn(C)cn2)Oc2ccc(NC(=O)CCC(F)(F)F)cc2CC1=O,.,3,.,.,.,.,.,.,.
COc1ccc(NS(=O)(=O)c2ccc(N3CCCCC3)c(N)c2)cc1,21,12,?,58*,15,102*,73*,27*,16
C/C=C/c1ccc2c(c1)O[C@@H](CN(C)C(=O)c1cnccn1)[C@H](C)CN([C@@H](C)CO)S2(=O)=O,.,-12,.,.,.,.,.,.,.
COc1cc(C(=O)NC2CCN(C)CC2)ccc1Nc1ncc2c(n1)N(Cc1ccccc1)CCC(=O)N2C,.,-296,-18,91*,.,.,89*,20,-101
Clc1ccc(Cn2ncc3c(N4CCCCC4)ncnc32)c(Cl)c1,-4,.,16,10,29,10,.,.,.
O=C(NNc1nc(-c2ccc(Br)cc2)cs1)c1ccco1,45,-14,-24,-20,37,7,.,.,.
c1ccc(Nc2nc(NCC3CCCO3)c3ccccc3n2)cc1 (stereo not drawn),10,24,?,57*,44,31,45*,36*,28*
Cc1ccc(CNC(=O)C2CCC(CNc3nc(=S)[nH]c4ccccc34)CC2)cc1 (stereo not drawn),34,6,32,-6,23,54,.,.,.
O=C1CN(S(=O)(=O)Cc2ccccc2)C[C@@H]2[C@H](c3ccc(C#CCC4CCCC4)cc3)[C@@H](CO)N12,.,-16,.,.,.,.,.,.,.
